{
  "source": "paper PMC4336329",
  "about": "(PLoS ONE, 2015)",
  "note": "Screen size: about 310,000 compounds; about 2,200 (0.71%) showed an effect of 50% or more. Effects have a minus sign here. The list comes from a sample in which strong results are over-represented; it also holds similar structures and randomly drawn compounds.",
  "data": [
    {"target": "human ether-à-go-go-related gene (hERG) potassium channel (human, UniProt Q12809)", "sequence (Q12809 whole entry, looked up)": "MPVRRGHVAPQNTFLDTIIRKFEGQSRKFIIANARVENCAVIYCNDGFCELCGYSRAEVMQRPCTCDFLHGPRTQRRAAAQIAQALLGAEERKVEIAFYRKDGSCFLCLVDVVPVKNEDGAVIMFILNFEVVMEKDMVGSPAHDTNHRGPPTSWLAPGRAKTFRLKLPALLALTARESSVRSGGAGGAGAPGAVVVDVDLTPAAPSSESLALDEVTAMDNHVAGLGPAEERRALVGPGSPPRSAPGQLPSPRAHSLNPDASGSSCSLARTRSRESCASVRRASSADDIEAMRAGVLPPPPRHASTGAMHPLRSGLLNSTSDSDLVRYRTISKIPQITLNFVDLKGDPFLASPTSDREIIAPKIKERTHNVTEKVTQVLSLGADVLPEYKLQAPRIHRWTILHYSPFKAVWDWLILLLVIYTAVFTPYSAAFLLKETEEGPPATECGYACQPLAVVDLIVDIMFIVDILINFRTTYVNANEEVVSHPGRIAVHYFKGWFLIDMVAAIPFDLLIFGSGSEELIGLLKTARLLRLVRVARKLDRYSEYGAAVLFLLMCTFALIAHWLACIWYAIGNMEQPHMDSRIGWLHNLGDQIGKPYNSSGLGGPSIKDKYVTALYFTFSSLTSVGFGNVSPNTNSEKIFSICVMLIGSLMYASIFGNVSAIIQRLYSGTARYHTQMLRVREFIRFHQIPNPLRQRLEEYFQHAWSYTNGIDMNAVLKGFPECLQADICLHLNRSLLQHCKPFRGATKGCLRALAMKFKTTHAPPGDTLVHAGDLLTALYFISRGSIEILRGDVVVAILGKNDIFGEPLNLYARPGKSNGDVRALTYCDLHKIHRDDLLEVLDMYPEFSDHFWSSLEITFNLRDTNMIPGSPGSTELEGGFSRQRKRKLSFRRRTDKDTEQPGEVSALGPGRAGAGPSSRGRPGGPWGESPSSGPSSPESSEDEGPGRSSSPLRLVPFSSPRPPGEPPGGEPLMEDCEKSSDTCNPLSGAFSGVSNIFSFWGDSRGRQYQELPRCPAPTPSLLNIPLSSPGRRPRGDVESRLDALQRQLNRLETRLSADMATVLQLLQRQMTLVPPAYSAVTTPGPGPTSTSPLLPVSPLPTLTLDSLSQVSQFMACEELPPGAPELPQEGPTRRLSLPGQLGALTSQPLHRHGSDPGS", "assay": "primary screen, population patch clamp on CHO cells stably expressing hERG; higher = less effect of the substance", "units": {"hERG current change (%, negative = inhibition) at 1uM": "%"}, "values": [
      {"compound": "C[C@H](CCC(=O)O)[C@H]1CC[C@H]2[C@@H]3CC[C@@H]4C[C@H](O)CC[C@]4(C)[C@H]3CC[C@]12C", "hERG current change (%, negative = inhibition) at 1uM": 15.8},
      {"compound": "Cc1nc(COc2ccc(C(=O)NCc3ccccc3CN3CCCCC3)cc2)cs1", "hERG current change (%, negative = inhibition) at 1uM": -10.6},
      {"compound": "COc1ccccc1N1C(=O)[C@@H]2[C@H](C1=O)[C@H](C(=O)c1ccc(OC(C)=O)cc1)N1N=CC=C[C@@H]21", "hERG current change (%, negative = inhibition) at 1uM": 15.9},
      {"compound": "NNC(=O)c1ccc(-c2ccccc2F)cc1", "hERG current change (%, negative = inhibition) at 1uM": 14.8},
      {"compound": "CCN(CC)c1ccc(CNc2nc3ccccc3n2CCN2CCCCC2)cc1", "hERG current change (%, negative = inhibition) at 1uM": -18},
      {"compound": "CCC(=O)NC(=S)Nc1ccc(NC(=O)COc2ccccc2)cc1", "hERG current change (%, negative = inhibition) at 1uM": 19.7},
      {"compound": "CS(=O)(=O)c1ccc(-n2nnc3ccccc32)c([N+](=O)[O-])c1", "hERG current change (%, negative = inhibition) at 1uM": 10.8},
      {"compound": "COc1ccc(C(=O)N/C(=C\\c2ccco2)C(=O)NCCCn2ccnc2)cc1", "hERG current change (%, negative = inhibition) at 1uM": -0.883},
      {"compound": "O=C(c1cc(-c2ccc(Cl)cc2)n(-c2ccc(Cl)c(Cl)c2)n1)N1CCOCC1", "hERG current change (%, negative = inhibition) at 1uM": 5.69},
      {"compound": "CCCCCCCn1c(=N)n(CC(O)c2ccco2)c2ccccc21.Cl", "note": "(stereo not shown)", "hERG current change (%, negative = inhibition) at 1uM": -76.8},
      {"compound": "Cc1cc(C)cc(NC(=O)CN2CCC(NC(=O)c3cccc(F)c3)CC2)c1", "hERG current change (%, negative = inhibition) at 1uM": 4.29},
      {"compound": "CCOC(=O)C1(CCc2ccccc2)CCN(Cc2ccc(C(=O)OC)cc2)CC1", "hERG current change (%, negative = inhibition) at 1uM": -86.1},
      {"compound": "O=C(CN1CCCCC1)NCC(=O)Nc1ccc(Br)cc1C(=O)c1ccccc1", "hERG current change (%, negative = inhibition) at 1uM": -77.2},
      {"compound": "COc1ccc(C2OC(=O)CC2C(=O)N2CCN(c3cc(Cl)ccc3C)CC2)cc1OC", "note": "(stereo not shown)", "hERG current change (%, negative = inhibition) at 1uM": 7.68},
      {"compound": "Fc1ccc(N2CCN(C3=Nc4cccc5cccc3c45)CC2)cc1", "hERG current change (%, negative = inhibition) at 1uM": -69.4},
      {"compound": "C=CCOn1c(C)c(C(C)=O)c2c3nonc3ccc21", "hERG current change (%, negative = inhibition) at 1uM": 13.1},
      {"compound": "CCOC(=O)CNC(=O)CSc1nnnn1-c1ccc(C)c(C)c1", "hERG current change (%, negative = inhibition) at 1uM": 0.993},
      {"compound": "CCOC(=O)c1sc2nc[nH]c(=O)c2c1C", "hERG current change (%, negative = inhibition) at 1uM": 12.6},
      {"compound": "COc1ccc(C(=O)N/C(=C\\c2cccs2)C(=O)N2CCN(C)CC2)cc1OC", "hERG current change (%, negative = inhibition) at 1uM": -33.9},
      {"compound": "Cc1ccccc1NC(=O)CN1CCN(C(=O)c2ccco2)CC1", "hERG current change (%, negative = inhibition) at 1uM": 5.5},
      {"compound": "O=C1c2ccccc2C(=O)N1OCc1ccc(Cl)cc1", "hERG current change (%, negative = inhibition) at 1uM": 8.72},
      {"compound": "CCOC(=O)c1csc(NC(C)=O)n1", "hERG current change (%, negative = inhibition) at 1uM": 7.33},
      {"compound": "COCCCNC(=O)CS(=O)(=O)Cc1nc(-c2cccc(OC)c2)oc1C", "hERG current change (%, negative = inhibition) at 1uM": 11.3},
      {"compound": "Cc1cc(NC(=O)Cn2nc([N+](=O)[O-])c(Br)c2C)no1", "hERG current change (%, negative = inhibition) at 1uM": 15.4},
      {"compound": "COc1ccc(CCNC(=O)CC2Nc3ccccc3NC2=O)cc1OC", "note": "(stereo not shown)", "hERG current change (%, negative = inhibition) at 1uM": 12.7},
      {"compound": "CCc1ccc(-c2cc(C)no2)cc1S(=O)(=O)N1CCN(C(=O)c2ccco2)CC1", "hERG current change (%, negative = inhibition) at 1uM": -4.73},
      {"compound": "CC1(C)CC(NC(=O)C2CCN(S(=O)(=O)c3ccc(F)cc3)CC2)CC(C)(C)N1", "hERG current change (%, negative = inhibition) at 1uM": 16.9},
      {"compound": "COc1cc(C(=O)NC2CCN(Cc3nnnn3Cc3ccc(F)cc3)CC2)cc(OC)c1OC", "hERG current change (%, negative = inhibition) at 1uM": 3.89},
      {"compound": "O=C(Nc1ccncc1)C1COc2ccccc2O1", "note": "(stereo not shown)", "hERG current change (%, negative = inhibition) at 1uM": 1.88},
      {"compound": "Cc1nc2ccc3nc(NC(=O)c4ccc5c(c4)OCCO5)sc3c2s1", "hERG current change (%, negative = inhibition) at 1uM": 9.46},
      {"compound": "N#Cc1ccc(C(=O)Nc2nc(-c3cccs3)c(C(=O)C(F)(F)F)s2)cc1", "hERG current change (%, negative = inhibition) at 1uM": -18.6},
      {"compound": "COc1cccc(OCC(=O)NNC(=O)c2cccs2)c1", "hERG current change (%, negative = inhibition) at 1uM": 9.89},
      {"compound": "O=c1c2c(-c3cccs3)csc2ncn1-c1ccc(Br)cc1", "hERG current change (%, negative = inhibition) at 1uM": -2.84},
      {"compound": "CCOC(=O)N1CCC(NC(=O)c2cnn3cccnc23)CC1", "hERG current change (%, negative = inhibition) at 1uM": -4.76},
      {"compound": "COc1ccc(CCn2c(=N)c(C(=O)NCCN3CCOCC3)cc3c(=O)n4ccccc4nc32)cc1OC", "hERG current change (%, negative = inhibition) at 1uM": 10.4},
      {"compound": "CC(=O)N=c1c(C#N)cc2c(=O)n3ccccc3nc2n1CCCOC(C)C", "hERG current change (%, negative = inhibition) at 1uM": 8.03},
      {"compound": "CCOC(=O)CS(=O)(=O)c1ccc(O)cc1", "hERG current change (%, negative = inhibition) at 1uM": 26.2},
      {"compound": "Cc1ccc2[nH]c(=O)c(CN(CCCN(C)C)C(=O)Nc3cccc(Cl)c3)cc2c1", "hERG current change (%, negative = inhibition) at 1uM": -26.3},
      {"compound": "Cc1cc(Cl)ccc1OCC(=O)NNC(=O)CCOc1ccccc1", "hERG current change (%, negative = inhibition) at 1uM": -0.757},
      {"compound": "CNC(=S)NNC(=O)c1cccc(N(C)C)c1", "hERG current change (%, negative = inhibition) at 1uM": 2.36},
      {"compound": "Cc1cc(OC(C)C(=O)NCCCn2ccnc2)c2c(C)c(C)c(=O)oc2c1", "note": "(stereo not shown)", "hERG current change (%, negative = inhibition) at 1uM": -51.6},
      {"compound": "Cc1cccn2c(=O)c3cc(C(=O)NC4CCCC4)c(=N)n(C4CCCCC4)c3nc12", "hERG current change (%, negative = inhibition) at 1uM": -81.9},
      {"compound": "C=CCNC(=O)CSc1nnc(C(CC)N(C)C)n1C1CCCCC1", "note": "(stereo not shown)", "hERG current change (%, negative = inhibition) at 1uM": 8.12},
      {"compound": "C/C(=N\\NC(=O)CN1CCN(Cc2ccc(C)cc2)CC1)c1ccncc1", "hERG current change (%, negative = inhibition) at 1uM": -77.9},
      {"compound": "O=C(CN1CCN(C(=O)c2cccc(F)c2)CC1)Nc1ccccc1F", "hERG current change (%, negative = inhibition) at 1uM": -36.4},
      {"compound": "CC(C)CN1CCC(=O)N([C@H](COc2ccccc2)c2ccccc2)CC1", "hERG current change (%, negative = inhibition) at 1uM": -64.3}
    ]}
  ]
}
